Reference: PubChem BioAssay (Tox21)
Results filed as inconclusive are left out. The source made the active and inactive calls. Unless noted, calls come from the whole dose curve; as a rule, active = well fitted curve in the direction sought with a large enough effect in the repeat runs; inconclusive = weak or mixed curves; inactive = no such curve, though single readings can be large; an effect the other way counts as inactive or inconclusive.

Tests used:
[1] = qHTS assay to identify small molecule agonists of the vitamin D receptor (VDR) signaling pathway - cell viability counter screen (AID 743224); note: series mostly up to about 63 µM; nearly all actives have a fitted effect of over 50% in size
How it was run: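 In parallel with the bla FRET readout, cytotoxicity toward VDR-bla cells after 16 h compound exposure was assessed by CellTiter-Glo, with luminescence recorded after a 30 min room-temperature incubation.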

[2] = qHTS assay to identify small molecule antagonists of the vitamin D receptor (VDR) signaling pathway - cell viability counter screen (AID 743225); note: nearly all actives have a fitted effect of over 50% in size
How it was run: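 Cytotoxicity toward the VDR-bla HEK 293T line was scored by ATP-based CellTiter-Glo luminescence, read in the wells already used for the beta-lactamase readout after 16 h compound treatment under 3 nM 1-alpha,25-dihydroxyvitamin D3 stimulation.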

[3] = qHTS assay to identify small molecule agonists of the NFkB signaling pathway (AID 1159509; active = well fitted curve in the direction sought with a large enough effect in the signal ratio in the repeat runs, not every such curve was filed as active; the % refers to the signal ratio; note: series mostly up to about 61 µM)
How it was run: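 Readout: FRET fluorescence, 405 nm excitation, 460/530 nm emission; beta-lactamase expression disrupts FRET. Cells: ME-180 stably carrying NF-kB-driven bla reporter. Compound exposure 5 hr, 37 C, 5% CO2.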

[4] = qHTS assay to identify small molecule agonists of the NFkB signaling pathway - cell viability counter screen (AID 1159515; calls by dose curve; note: series mostly up to about 61 µM; nearly all actives have a fitted effect of over 55% in size)
How it was run: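 Plate 2,000 NFkB-bla ME-180 cells/well; incubate overnight. Add compounds, 5 hr at 37 C. Add FRET substrate, 1.5 hr RT. Add CellTiter-Glo, 30 min RT; read luminescence.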

[5] = qHTS assay to identify small molecule agonists of the endoplasmic reticulum stress response signaling pathway (AID 1159516; active = well fitted activation curve with a large enough effect in the signal ratio in the repeat runs, not every such curve was filed as active; the % refers to the signal ratio)
How it was run: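 Beta-lactamase expression from the ER stress response element in HeLa reporter cells is quantified with the LiveBLAzer B/G FRET substrate, read at 405 nm excitation after 2 hr at room temperature, following 5 hr compound treatment at 37 C.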

[6] = qHTS assay to identify small molecule agonists of the endoplasmic reticulum stress response signaling pathway - cell viability counter screen (AID 1159517; calls by dose curve; note: series mostly up to about 61 µM; nearly all actives have a fitted effect of over 50% in size)
How it was run: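 Cytotoxicity of test compounds toward ESRE-bla HeLa cells was assessed after 5 hr exposure. The luminescent CellTiter-Glo signal was measured 30 min after reagent addition.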

[7] = qHTS assay to identify small molecule antagonists of the retinoid-related orphan receptor gamma (ROR-gamma) signaling pathway - cell viability counter screen (AID 1159520); note: nearly all actives have a fitted effect of over 50% in size
How it was run: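 Tet-on ROR gamma CHO cells (1,000/well) were plated 4 hr, given compounds in DMSO for 2 hr at 37 C, then induced with 1 uM final doxycycline for 16 hr. Viability was read as ATP by CellTiter-Glo luminescence after 30 min.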

[8] = target: Nuclear receptor ROR-gamma (Homo sapiens) (UniProt P51449); test: qHTS assay to identify small molecule antagonists of the retinoid-related orphan receptor gamma (ROR-gamma) signaling pathway (AID 1159521)
How it was run: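 Readout: ONE-Glo luciferase luminescence, 30 min at room temperature. System: Tet-on RORγ CHO, RORE-LUC. Sequence: compound 2 h, doxycycline 1 uM final, 16 h at 37 C.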

[9] = qHTS assay to identify small molecule agonists of the AP-1 signaling pathway - cell viability counter screen (AID 1159525; calls by dose curve; note: nearly all actives have a fitted effect of over 55% in size)
How it was run: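 Each titration point was normalised to DMSO and tetra n-octyl ammonium bromide controls. The read was Cell Titer Glo luminescence after 30 min at RT, following 5 h compound exposure of ME-180 AP-1-bla cells at 37 °C.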

[10] = qHTS assay to identify small molecule agonists of the AP-1 signaling pathway (AID 1159526; calls by dose curve)

Measured: Potency

CC(=O)CC/C=C(\C)CC/C=C(\C)CC/C=C(\C)CCC=C(C)C
inactive: [1] | [2] | [3] | [4] | [5] | [6] | [7] | [8] | [9] | [10]

CC(C(=O)O)c1ccc(/C=C2\CCCCC2=O)cc1 (stereo not given)
inactive: [1] | [2] | [3] | [4] | [5] | [6] | [7] | [8] | [9] | [10]

CCOc1ccc2c(c1)C(C)CC(C)(C)N2 (stereo not given)
inactive: [1] | [2] | [3] | [4] | [5] | [6] | [7] | [8] | [9] | [10]

Sc1nc(S)nc(S)n1
inactive: [1] | [2] | [3] | [4] | [5] | [6] | [7] | [8] | [9] | [10]

[O-][n+]1ccc(Cl)cc1
inactive: [1] | [2] | [3] | [4] | [5] | [6] | [7] | [8] | [9] | [10]

CC(O)CN (stereo not given)
inactive: [1] | [2] | [3] | [4] | [5] | [6] | [7] | [8] | [9] | [10]

COc1ccc(/C(C)=C/C(=O)O)c(OC)c1
inactive: [1] | [2] | [3] | [4] | [5] | [6] | [7] | [8] | [9] | [10]

CC(C)=CCCC(C)C=O (stereo not given)
inactive: [1] | [2] | [3] | [4] | [5] | [6] | [7] | [8] | [9] | [10]

O=C(c1ccc(Cl)cc1)c1ccc(Cl)cc1
inactive: [1] | [2] | [3] | [4] | [5] | [6] | [7] | [8] | [9] | [10]

C=CC(C)CCC=C(C)C (stereo not given)
inactive: [1] | [2] | [3] | [4] | [5] | [6] | [7] | [8] | [9] | [10]

CCCC(=O)OCc1ccccc1
inactive: [1] | [2] | [3] | [4] | [5] | [6] | [7] | [8] | [9] | [10]

O=C(OCCN1CCOCC1)c1cccnc1Nc1cccc(C(F)(F)F)c1
inactive: [1] | [2] | [3] | [4] | [5] | [6] | [7] | [8] | [9] | [10]

CC(C)CCCCCOC(=O)CS
inactive: [1] | [2] | [3] | [4] | [5] | [6] | [7] | [8] | [9] | [10]

Cc1ccc2c(Cl)cc(Cl)c(O)c2n1
inactive: [1] | [2] | [3] | [4] | [5] | [6] | [7] | [8] | [9] | [10]

O=C1CCCN1CCO
inactive: [1] | [2] | [3] | [4] | [5] | [6] | [7] | [8] | [9] | [10]

CC(C)Oc1ccccc1O
inactive: [1] | [2] | [3] | [4] | [5] | [6] | [7] | [8] | [9] | [10]

CCCCOC(=O)CC#N
inactive: [1] | [2] | [3] | [4] | [5] | [6] | [7] | [8] | [9] | [10]

CC(C(=O)O)c1ccc2c(c1)Cc1cccnc1O2 (stereo not given)
inactive: [1] | [2] | [3] | [4] | [5] | [6] | [7] | [8] | [9] | [10]

C[C@H](CN1CCCC1)C(=O)c1ccc(C(F)(F)F)cc1
inactive: [1] | [2] | [3] | [4] | [5] | [6] | [7] | [8] | [9] | [10]

Clc1cc(Cl)c2c(c1)N=C1CCCCCN1C2
inactive: [1] | [2] | [3] | [4] | [5] | [6] | [7] | [8] | [9] | [10]

C/C=C1\[C@H]2C=C(C)C[C@]1(N)c1ccc(=O)[nH]c1C2
inactive: [1] | [2] | [3] | [4] | [5] | [6] | [7] | [8] | [9] | [10]

CCOc1ccccc1O
inactive: [1] | [2] | [3] | [4] | [5] | [6] | [7] | [8] | [9] | [10]

Oc1ccc(Oc2ccccc2)cc1
inactive: [1] | [2] | [3] | [4] | [5] | [6] | [7] | [8] | [9] | [10]

NCCOCCOCCN
inactive: [1] | [2] | [3] | [4] | [5] | [6] | [7] | [8] | [9] | [10]
